{
  "source": "PubChem BioAssay (Tox21)",
  "note": "Records with an inconclusive call do not appear. Entries that show only a call come without a potency. The source made the active and inactive calls. Calls come from the whole dose curve. Potency is the fitted concentration of half-maximal effect.",
  "data": [
    {"molecular_target": "5-hydroxytryptamine receptor 2A (Homo sapiens) (UniProt P28223)", "sequence (P28223 whole entry, looked up)": "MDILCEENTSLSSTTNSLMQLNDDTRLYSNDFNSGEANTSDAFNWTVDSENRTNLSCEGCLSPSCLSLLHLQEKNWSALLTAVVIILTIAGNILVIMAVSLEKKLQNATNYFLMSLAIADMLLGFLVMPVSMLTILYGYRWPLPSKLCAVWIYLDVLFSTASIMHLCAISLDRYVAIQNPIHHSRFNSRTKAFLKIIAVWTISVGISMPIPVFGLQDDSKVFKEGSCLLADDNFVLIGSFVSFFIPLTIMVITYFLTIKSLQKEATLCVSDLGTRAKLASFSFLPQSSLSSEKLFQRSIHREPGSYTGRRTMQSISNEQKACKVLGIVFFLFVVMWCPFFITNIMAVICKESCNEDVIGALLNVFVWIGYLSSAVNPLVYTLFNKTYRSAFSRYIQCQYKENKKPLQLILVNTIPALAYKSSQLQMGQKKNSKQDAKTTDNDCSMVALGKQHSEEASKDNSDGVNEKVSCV", "test": "5-hydroxytryptamine receptor 2A (HTR2A) small molecule antagonists, cell-based qHTS assay (AID 1963586); note: nearly all actives have a fitted effect of over 45% in size", "conditions": "HTR2A-CHO cells, DOI-induced calcium flux, fluorescence; series mostly up to 61.5 µM", "from_the_text": "National Center for Advancing Translational Sciences [NCATS]\nDivision of Preclinical Innovation [DPI]\nU.S. Environmental Protection Agency [EPA]\nNational Institutes of Environmental Health Sciences [NIEHS]\nNational Toxicology Program [NTP]\nU.S. Food and Drug Administration [FDA]\nThe HTR2A receptor is a subtype of the 5-HT2 receptor that belongs to the serotonin receptor family and is a G protein-coupled receptor (GPCR). The HTR2A-CHO cell line stably expressing human 5-hydroxytryptamine receptor 2A (HTR2A) can be used for screening antagonists of interactions between 5-HT2 and its ligands. The HTR2A-CHO calcium flux assay is a homogeneous fluorescence-based assay for detecting the intracellular calcium level using FDSS kinetic plate reader system.\nTox21 Assay Protocol Summary:\nHTR2A-CHO cells were dispensed at 2000 cells/3uL/well in 1536-well black-clear bottom plates using a Multidrop Dispenser. After the assay plates were incubated at a 37 C/5% CO2 incubator for 18 h, 3 uL of Dye Loading Buffer was transferred to the assay plate by a Flying Reagent Dispenser. The assay plates were incubated at 37 C for 1h. For antagonist mode, 23 nL of compounds dissolved in DMSO, positive controls or DMSO only was transferred to the assay plate by a pin tool. After 5 min incubation at room temperature, 1.5 uL of 4-Iodo-2,5-dimethoxy-alpha-methylbenzeneethanamine hydrochloride (DOI) at 4nM was added to each well. The fluorescence intensity in the plates was measured using FDSS 7000EX kinetic plate reader for 3 min at 1 sec intervals.", "values": [
      {"compound": "CN1CCN(C)CC1", "Potency": "inactive"},
      {"compound": "O=C=NCC1CCCC(CN=C=O)C1", "note": "(stereo not given)", "Potency": "inactive"},
      {"compound": "Cc1ccc(O)c([C@H](CCN(C(C)C)C(C)C)c2ccccc2)c1", "Potency": "inactive"},
      {"compound": "CC1(O)CSC(C)(O)CS1", "note": "(stereo not given)", "Potency": "inactive"},
      {"compound": "Cc1ccc(-c2ncc(Cl)cc2-c2ccc(S(C)(=O)=O)cc2)cn1", "Potency": "inactive"},
      {"compound": "[Ca+2]", "Potency": "inactive"},
      {"compound": "O=C1C=CC(=O)N1c1cccc(N2C(=O)C=CC2=O)c1", "Potency": "inactive"},
      {"compound": "CC(C)NCC(O)c1cc(O)cc(O)c1", "note": "(stereo not given)", "Potency": "inactive"},
      {"compound": "O=C(O)c1ccc(O)c(O)c1", "Potency": "inactive"},
      {"compound": "CCCc1ccccc1O", "Potency": "inactive"},
      {"compound": "N[C@@H](CS)C(=O)O", "Potency": "inactive"},
      {"compound": "O=C1NCC2(CCN(CCc3ccccc3)CC2)O1", "Potency": "inactive"},
      {"compound": "O=S(=O)(Oc1ccc(Cl)cc1)c1ccccc1", "Potency": "inactive"},
      {"compound": "O=[N+]([O-])c1cccc(Cl)c1Cl", "Potency": "inactive"},
      {"compound": "Cc1ccccc1N=C(N)N=C(N)N", "Potency": "inactive"},
      {"compound": "C[C@H]1COc2c(C3(N)CC3)c(F)cc3c(=O)c(C(=O)O)cn1c23", "Potency": "inactive"},
      {"compound": "Cc1[nH]c(C)c(Cl)c(=O)c1Cl", "activity, negative = inhibition": "81.1% [at 12.7 µM] (inactive)"},
      {"compound": "CC1(C)C(=O)N(Br)C(=O)N1Br", "Potency": "inactive"},
      {"compound": "CCC(C)O", "note": "(stereo not given)", "Potency": "inactive"},
      {"compound": "Oc1ccc(-c2ccccc2)c(Cl)c1", "Potency": "26.5 µM (active)"},
      {"compound": "CCCCN(CCC(=O)OCC)C(C)=O", "Potency": "inactive"},
      {"compound": "CC(C)=CC(C)(C)C", "Potency": "inactive"},
      {"compound": "CCCCC(CC)CN=C(N)NC(N)=NCCCCCCN=C(N)NC(N)=NCC(CC)CCCC", "note": "(stereo not given)", "Potency": "18.3 µM (active)"},
      {"compound": "CCCNC(C)(C)COC(=O)c1ccccc1", "Potency": "inactive"},
      {"compound": "CCCCOC(=O)CC#N", "Potency": "inactive"},
      {"compound": "Clc1ccc(C(Cn2ccnc2)OCc2ccsc2Cl)c(Cl)c1", "note": "(stereo not given)", "Potency": "inactive"},
      {"compound": "CCCC/C=C/CCCCO", "Potency": "inactive"},
      {"compound": "CC/C=C\\CCOC(C)OCC", "note": "(stereo not given)", "Potency": "inactive"},
      {"compound": "CCCCCCC1CCC(=O)O1", "note": "(stereo not given)", "Potency": "inactive"},
      {"compound": "COc1cc(C(C)(C)C)c(O)c(C(C)(C)C)c1", "Potency": "inactive"},
      {"compound": "NNc1nc(-c2ccccc2)cs1", "Potency": "inactive"},
      {"compound": "C[C@H]1O[C@@H](O[C@H]2CC[C@@]3(C)[C@H](CC[C@@H]4[C@@H]3C[C@@H](O)[C@]3(C)[C@@H](C5=CC(=O)OC5)CC[C@]43O)C2)C[C@H](O)[C@@H]1O[C@H]1C[C@H](O)[C@H](O[C@H]2C[C@H](O)[C@H](O[C@@H]3O[C@H](CO)[C@@H](O)[C@H](O)[C@H]3O)[C@@H](C)O2)[C@@H](C)O1", "Potency": "inactive"},
      {"compound": "CCCC1CCC(=O)CC1", "Potency": "inactive"},
      {"compound": "CC(=O)Oc1ccc(C(=C2CCCCC2)c2ccc(OC(C)=O)cc2)cc1", "Potency": "inactive"},
      {"compound": "COc1cc(C(=O)NC2CCN(C)CC2)ccc1Nc1ncc2c(n1)N(C1CCCC1)CC(F)(F)C(=O)N2C", "Potency": "inactive"},
      {"compound": "CC(C)C1=CC2=CC[C@@H]3[C@](C)(CCC[C@@]3(C)C(=O)O)[C@H]2CC1", "Potency": "inactive"},
      {"compound": "Cc1ccc(C)c([N+](=O)[O-])c1", "Potency": "inactive"},
      {"compound": "Nc1ccc(N=Nc2ccc(N)cc2)cc1", "Potency": "inactive"},
      {"compound": "O=C(O)Cn1cnnn1", "Potency": "inactive"},
      {"compound": "C[C@]12C(=O)OC(=O)[C@H]1[C@H]1C=C[C@@H]2C1", "Potency": "inactive"}
    ]}
  ]
}
